Screening data: PubChem BioAssay, National Center for Advancing Translational Sciences (NCATS)
In the library only some 19% were active in any assay of this set; here they are far more common.
HT1080NT lethal – kills 2HG-producing HT-1080-NT fibrosarcoma cells | HT-1080-NT fibrosarcoma viability, CellTiter-Glo ATP luminescence, 48 h | Potency, µM (titrated, usually from 46.1 µM), inactives show at the highest dose activity, negative = less viability, hits mostly cytotoxic | actives 1.6% (n = 360,000) | AID 686970;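 further: NT is the 2HG producing partner of a matched IDH1 knockdown line; potency means the concentration at half of the fitted maximal effect; 0% = DMSO-treated cells and -100% = media-only wells without cells; nearly all actives have a fitted effect of over 55% in size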
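HT-1080-NT fibrosarcoma cells (2HG-overproducing), 750 cells/well in RPMI with 5% FBS, dosed after 2 h and incubated 48 h at 37C. CellTiter-Glo luminescence normalized to DMSO and no-cell wells; concentration-response curves fitted and classed.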
ELG1 DNA repair – ELG1-dependent DNA repair inhibition | AID 504467 | actives 2.3% (n = 330,000) | Potency, µM (series often up to 46.1 µM), inactives show at the top dose activity change, negative = inhibition, actives largely listed as inhibitors | HEK293T ELG1-luciferase reporter, luminescence, 16 h; DNA damage induced by 5-fluorouridine; further: potency means the concentration at half of the fitted maximal effect; nearly all actives have a fitted effect of over 55% in size
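Quantitative HTS, concentration-response format. 2,000 cells/well co-treated with 5-fluorouridine and compound, 16 hr in 5% CO2 at 37 °C; ONE-Glo luminescence read after 30 min.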
HT1080 IDH1KD tx – toxicity to HT-1080 IDH1 knockdown cells (counter line); HT-1080 IDH1 knockdown viability, ATP luminescence, 48 h; Potency, µM (highest dose often 46.1 µM), for inactives: at the top dose activity, negative = toxicity, hits mostly cytotoxic; actives 2% (n = 360,000); AID 686971;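 further: potency means the concentration at half of the fitted maximal effect; 0% = DMSO wells and -100% = cell-free medium wells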
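In this qHTS, HT-1080 cells depleted of IDH1 are exposed for 48 h at 37 °C to compound titrations. Toxicity is scored from CellTiter-Glo luminescence, with DMSO as full viability and medium alone as none.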
DT40 TDP1 CPT – DT40-hTDP1 cell growth loss with CPT. AID 686979. Potency, µM (top dose mostly 46.2 µM), inactives show at the highest dose activity change, negative = growth inhibition, most hits filed as inhibitors. actives 12% (n = 420,000). chicken DT40 Tdp1-/-;hTDP1 cells + 20 nM CPT, ATP luminescence, 48 h; further: potency means the concentration at half of the fitted maximal effect; nearly all actives have a fitted effect of over 55% in size
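Chicken DT40 Tdp1-/- cells complemented with human TDP1, 400 cells/well, exposed to compounds plus 20 nM camptothecin for at least 48 h at 37 C; viability read as ATP content by CellTiter-Glo luminescence.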
IL-1B inflam inh – blocks inflammasome-driven IL-1 beta release | THP-1 LPS/ATP IL-1B secretion, AlphaLISA, 16 h; hits give low values | actives 4.7% (n = 360,000) | activity change, % at 57.5 µM; in the data active means activity change below about -50%; inconclusive means mostly about -30% to -49%
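Secreted IL-1B measured by AlphaLISA bead assay after 16 h compound exposure of THP-1 cells; compounds (final up to 57.5 uM) added 1 h before LPS (250 ng/mL) and ATP (1.25 mM) stimulation; lower signal means less secretion.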
TDP1 cell noCPT – qHTS for Inhibitors of human tyrosyl-DNA phosphodiesterase 1 (TDP1): qHTS in cells in absence of CPT | Potency, µM (highest dose often 46.2 µM), without a hit: top-dose activity change, negative = growth inhibition, actives largely listed as inhibitors | DT40 Tdp1-/- hTDP1 cells, no CPT, ATP luminescence, 48 h | AID 686978, 2013 | actives 15% (n = 420,000); further: potency means the concentration at half of the fitted maximal effect; nearly all actives have a fitted effect of over 55% in size
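Growth of hTDP1-complemented DT40 Tdp1-knockout cells is measured by ATP luminescence after at least 48 hr compound exposure at 37 °C, with DMSO substituting for the 20 nM CPT used in the parallel screen.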
Starred values were filed as active, the others as inactive; u = inconclusive; x = no result given; [ ] = remark or other dose. Unless noted, the call rests on the fitted dose curve; in most records, active means well fitted curve in the direction sought with a large enough effect; inconclusive means small, poorly fitted or top-dose-only effect, or another doubt; inactive means no such curve, though single readings can be large; an effect the other way counts as inactive or inconclusive. Unless noted, on the % scale 0 is the no-effect control and ±100 the full control effect.

SMILES	HT1080NT lethal	ELG1 DNA repair	HT1080 IDH1KD tx	DT40 TDP1 CPT	IL-1B inflam inh	TDP1 cell noCPT
CCCN1CCCc2cc(CN)ccc21	u	u	u	9.2µM*	46.7	18.4µM*
C[C@H](CO)N1C[C@H](C)[C@H](CN(C)S(=O)(=O)c2ccccc2)Oc2ccc(NC(=O)NC3CCCCC3)cc2CC1=O	-5.9%	9.8%	-15.1%	u	u	u
O=C(CN1CCCCC1)c1cccc(Br)c1	2.1%	6.7%	1.8%	-3.2%	16.7	-19.9%
C=CCn1c(O)c(C(C)=NCc2cc(OC)cc(OC)c2)c(=O)[nH]c1=O	3.66µM*	u	5.8µM*	4.11µM*	70.6	1.64µM*
CC(=O)O[C@@H]1CC[C@]2(C)C3CC[C@@]4(C)C(C[C@@H](O)[C@@H]4O)C3[C@@H](OC(C)=O)C[C@H]2C1 (some centres undefined)	-10.7%	-13.3%	-7.6%	-25.8%	13.4	u
COc1cc(NCCCn2cnc(C(=O)Nc3ccc(C)c(C)c3)n2)cc(OC)c1OC	3.4%	x	-0.9%	-22.1%	-18.1	u
CN[C@H]1C[C@H]2O[C@@](C)([C@H]1OC)n1c3ccccc3c3c4c(c5c6ccccc6n2c5c31)C(=O)NC4	x	0.517µM*	x	x	x	x
O=c1c2ccccc2nc(/C=C/c2ccc(O)cc2)n1-c1ccccc1O	-9.6%	u	-18.5%	u	u	u
Cc1cccn2c(=O)c(/C=C(\C#N)c3nc4ccccc4s3)c(Oc3ccc(F)cc3)nc12	x	x	x	u	x	20.6µM*
CC1=Nc2cc(C(=O)N3CCC4(CC3)OCCO4)ccc2Sc2ccc(Cl)cc21	2.3%	-10.6%	-4.9%	u	0.0	u
CNC(=O)Oc1ccc(-c2cn3cc(Cl)ccc3n2)cc1	-1.3%	u	-16.4%	20.6µM*	u	u
CCC1=CCN(CCc2c(C)[nH]c3ccccc23)CC1	1.5%	x	0.0%	1.8%	-8.3	0.581µM*
C[C@H]1[C@@H]2Cc3ccc(O)cc3[C@@]1(C)CCN2C	x	x	x	-14.4%[166 µM]	x	-26.4%[166 µM]
COc1cc2cc(c1Cl)N(C)C(=O)CC(OC(=O)C(C)N(C)C(C)=O)C1(C)OC1C(C)C1CC(O)(NC(=O)O1)C(OC)C=CC=C(C)C2 (centres undefined)	0.0041µM*	x	u	0.0461µM*	32.2	0.13µM*
COc1ccc(CN2CCCC(C(=O)c3ccc(Cl)cc3)C2)c(OC)c1 (centres undefined)	u	-1.9%	9.2µM*	u	-67.9*	18.4µM*
CNC(=O)Oc1cccc(-c2cn3cc(OC(=O)NC)ccc3n2)c1	-12.4%	u	-9.2%	u	14.2	20.6µM*
COC(=O)C1=C(c2cccc(OCc3ccccc3)c2)C[C@@H]2CC[C@H]1N2C(=O)NCCCc1ccccc1	-8.9%	u	-9.4%	u	0.0	u
O=C1/C(=C/c2ccccc2)C[C@@]2(O)[C@H]3Cc4ccc(O)c5c4[C@@]2(CCN3CC2CC2)C1O5 (some centres undefined)	1.64µM*	18.3µM*	3.66µM*	3.26µM*	-108.3*	2.59µM*
Clc1ccccc1N1CCN(Cc2ccc3c(c2)OCO3)CC1	2.8%	-8.7%	2.3%	u	-21.7	u
O=C(Nc1ccc(Cl)cc1)Nc1ccc(Cl)c(Cl)c1	u	u	u	4.61µM*	-87.3*	2.91µM*
O=[N+]([O-])c1ccc(N2CCCCCC2)c2ncccc12	2.3%	-0.9%	20.4%	-1.9%	18.3	19.3%
Cc1nc2cc(-c3ccc(Cl)cc3)nn2c(C)c1CCC(=O)N1CCC2(CC1)OCCO2	-4.4%	x	11.0%	23.1µM*	34.6	20.6µM*
Cn1nc(C(C)(C)C)cc1C(=O)N1CCCCC1c1cc(C(=O)Nc2ccc(F)c(Cl)c2)no1 (centres undefined)	u	x	u	20.6µM*	-63.5*	u
CCOC(=O)C1=C(Cc2ccc(Cl)cc2)C(=O)c2ccccc2C1=O	11.2µM*	18.3%	10µM*	4.61µM*	-88.8*	4.61µM*
O=C(CCC(=O)N1CC2C[C@@H](C1)Cn1c2cccc1=O)NCCc1ccccc1	-1.9%	9.8%	2.0%	6.2%	1.1	4.7%
SMILES	HT1080NT lethal	ELG1 DNA repair	HT1080 IDH1KD tx	DT40 TDP1 CPT	IL-1B inflam inh	TDP1 cell noCPT
Cc1cccc(Oc2nc3c(C)cccn3c(=O)c2/C=C(\C#N)c2nc3ccccc3s2)c1	x	x	x	u	x	18.4µM*
COc1ccc2c(c1OC)C(=O)O[C@@H]2C1c2cc3c(cc2CCN1C)OCO3 (some centres undefined)	x	x	x	3.9%	x	-12.5%
O=c1c2ccccc2nc(/C=C/c2ccccc2)n1-c1ccc(O)cc1	u	u	u	u	u	23.1µM*
Oc1cccc(Nc2ncnc3sc4c(c23)CCCC4)c1	x	x	x	16.4µM*	x	14.6µM*
O=C1c2ccccc2C(=O)N1Cc1nc2ccccc2c(=O)n1-c1ccccn1	4.3%	2.6%	17.5%	-0.5%	16.3	-8.7%
CCOc1ccc(CCNC(=O)c2ccc(CS(=O)(=O)c3ccccc3C)o2)cc1OCC	x	x	x	u	x	14.6µM*
CCOC(=O)C1CCN(/C=C2/C(=O)NC(=S)N(c3cccc(OC)c3)C2=O)CC1	-0.6%	-2.2%	0.6%	-2.7%	-16.1	-0.1%
Cn1c(=O)oc2cc(S(=O)(=O)N3CCCC(C(=O)N4CCN(c5cccc(Cl)c5)CC4)C3)ccc21 (centres undefined)	x	x	x	9.2µM*	x	8.2µM*
CCCCCn1c(=O)c(C(=O)Nc2cccc(C)n2)c(O)c2ccccc21	26.4%	18.0%	11.4%	28.9%	33.1	u
Cc1ccc(C[N+](C)(C)C)o1	x	x	x	u	x	-11.7%
Cc1ccc2c(c1)C1CN(C)CCC1N2C(=O)Nc1ccc(Cl)cc1 (centres undefined)	u	u	u	u	-72.0*	25.9µM*
COC(=O)C1=C(c2ccc(S(C)(=O)=O)cc2)C[C@@H]2CC[C@H]1N2C(=O)N1CCC(C)CC1	16.3%	x	17.1%	u	6.5	u
CCC(=O)N1N=C(c2c(O)n(CCc3ccccc3)c(=O)[nH]c2=O)CC1c1ccc(OC)c(OC)c1 (centres undefined)	u	u	u	u	99.1	u
C[C@]12CC3CC(N)(C1)C[C@@](C)(C3)C2	-15.3%	x	3.8%	u	-26.3	u
COc1ccc(CNC(=O)CSCc2cnn(-c3ccccc3)c2-n2cccc2)cc1OC	x	x	x	14.6µM*	x	13µM*
